The source of these data is PubChem BioAssay AID1851 (National Center for Advancing Translational Sciences (NCATS), 2009).

Structures are written as SMILES. Out of some 16,000 compounds screened, about 5,100 (32%) were called active. Inconclusive results (about 25%) are left out. The call rests on the fitted dose curve; in most records, active means well fitted curve in the direction sought with a large enough effect; inconclusive means small, poorly fitted or top-dose-only effect, or effect the other way; inactive means no such curve, though single readings can be large or run the other way. Some of the results follow.
On the % scale 0 is the no-effect control and ±100 the full control effect.

Sequence of Cytochrome P450 3A4 (Homo sapiens) (P08684 whole entry, looked up): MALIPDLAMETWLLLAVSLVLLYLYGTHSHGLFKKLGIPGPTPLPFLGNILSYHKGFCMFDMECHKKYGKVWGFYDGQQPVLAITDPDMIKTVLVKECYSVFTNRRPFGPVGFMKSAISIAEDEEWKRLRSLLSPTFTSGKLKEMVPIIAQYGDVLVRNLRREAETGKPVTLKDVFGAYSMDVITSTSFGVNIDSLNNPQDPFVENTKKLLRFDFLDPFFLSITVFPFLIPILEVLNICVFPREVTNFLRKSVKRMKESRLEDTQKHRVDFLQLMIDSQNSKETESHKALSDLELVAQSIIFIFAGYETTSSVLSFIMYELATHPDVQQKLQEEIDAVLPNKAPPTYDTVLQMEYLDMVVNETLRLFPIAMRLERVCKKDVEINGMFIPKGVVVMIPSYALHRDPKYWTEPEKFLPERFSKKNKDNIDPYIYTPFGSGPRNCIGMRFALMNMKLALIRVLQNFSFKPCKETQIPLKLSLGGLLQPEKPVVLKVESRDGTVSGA

This assay addresses Cytochrome P450 3A4 (Homo sapiens) (UniProt P08684). Kind of assay: Cytochrome panel assay with activity outcomes. The note with it: recombinant CYP, pro-luciferin dealkylation, luminescence, p450-cyp3a4; series mostly up to 57.1 µM.
As for `N#C/C(=C\N1CCNC1=S)C(=O)c1ccc2ccccc2c1`, the activity, negative = inhibition was -26% [at 11.4 µM] (inactive).

In the case of `O=C(NC(=S)Nc1ccc(Br)cn1)c1cncc(Br)c1`, the activity, negative = inhibition was -24.4% [at 2.29 µM] (inactive).

Take `Cc1ccc(Cn2cccc(NC(=O)NC3CCCCC3)c2=O)cc1`: the AC50 is 12.6 µM (active).

On to `CC(=O)N1CCC2(CCN(Cc3nccs3)CC2)CC1`, for which the AC50 result was “inactive”.

For the molecule `Cc1nc(Sc2ccccc2)c(C#N)cc1-c1ccccc1`, the AC50 entry was “inactive”.

On to `O=C(c1ccncc1)N1CCC2(CCCN(Cc3ccccc3)C2)CC1`, for which the AC50 is 10 µM (active).

Take `O=C(NCc1ccccc1Cl)C1CCN(S(=O)(=O)N2CCC3(CC2)OCCO3)CC1`: the AC50 is 14.1 µM (active).

In the case of `CC(C)(C)N1C(=O)[C@H]2[C@H]3[C@H](O)[C@H](O)C/C(=N/NC(=O)OCc4ccccc4)[C@@H]3CC[C@@H]2C1=O`, the activity, negative = inhibition is -15% [at 11.4 µM] (inactive).

For `COc1ccc(C(=O)NCc2ccc(-c3nc4ccccc4s3)cc2)cc1`, the concentration at half-maximal activity (AC50) is 2.51 µM (active).

For `N#CC(C#N)=CNCCN1CCN(C=C(C#N)C#N)CC1`, the activity, negative = inhibition is -20.1% [at 11.4 µM] (inactive).

In the case of `COC(=O)CNC(c1ccccc1Cl)c1cc(Br)ccc1NC(=O)CCN1CCOCC1` (configuration not stated), the AC50 is 3.55 µM (active).

As for `Nc1ccn([C@H]2O[C@H](CO)[C@@H]3[O][Sn]([c]4ccccc4)([c]4ccccc4)[O][C@H]32)c(=O)n1`, the activity, negative = inhibition is 25.9% [at 11.4 µM] (inactive).

Take `CCn1c(C)nc2cc(S(=O)(=O)C(F)F)ccc21`: the activity, negative = inhibition was 9.09% [at 11.4 µM] (inactive).

In the case of `Cc1nn(C)c(C(=O)NNC(=S)Nc2ccc(Cl)cc2)c1[N+](=O)[O-]`, the activity, negative = inhibition is -8.67% [at 2.29 µM] (inactive).

In the case of `CCCCSC(=S)N(C)C1CCS(=O)(=O)C1` (configuration not stated), the AC50 entry is “inactive”.

`CCN1C(=O)C(O)(C2COC(C)(C)CC2=O)c2ccccc21` (configuration not stated): the AC50 result was “inactive”.

`COc1ccc(CN(CCC#N)C(=S)NC(=O)c2ccccc2)cc1`: the AC50 was 14.1 µM (active).

On to `CN(C)c1ncc2ncc(=O)n(C)c2n1`, for which the AC50 entry is “inactive”.

On to `CN(Cc1ccco1)c1ncnc2ccc(-c3cccc(NS(C)(=O)=O)c3)cc12`, for which the AC50 was 5.01 µM (active).

`Nc1nc2c(nc(Br)n2[C@@H]2O[C@H]3COP(=O)(O)O[C@H]3[C@@H]2O)c(=O)[nH]1`: the AC50 result is “inactive”.

On to `N=C(N)SCc1ccc(Cl)cc1Cl` (tested in a mixture with another compound), for which the activity, negative = inhibition was -3.48% [at 11.4 µM] (inactive).

For `Nc1nc(=O)c2[nH]cnc2n1O`, the activity, negative = inhibition was -2.96% [at 11.4 µM] (inactive).

For `Cc1ccc(S(=O)(=O)NC(=O)c2cccn2C)cc1`, the AC50 result was “inactive”.

Turning to `Cc1ccc2oc(-c3cccc(NC(=S)NC(=O)/C=C/c4ccco4)c3)nc2c1`, the AC50 is 1 µM (active).

As for `FC(F)(F)c1ccccc1-c1cc(NCc2cccs2)ncn1`, the AC50 result was “inactive”.

For `COCCNc1ccnc(-c2ccccc2C)n1`, the AC50 entry is “inactive”.

Regarding `Cc1ccc(C2C(C(=O)c3ccco3)=C(O)C(=O)N2c2nnc(C)s2)cc1` (configuration not stated), the AC50 result is “inactive”.

As to `COc1ccc(C(=O)Nc2cc(C(C)=O)c(/C=C/N(C)C)oc2=O)cc1`, the AC50 entry is “inactive”.

With `CN(Cc1ccco1)c1cc(-c2ccc3c(c2)OCO3)ncn1`, the AC50 was 3.98 µM (active).

Turning to `O=C(CNC(=O)c1ccc([N+](=O)[O-])cc1)c1ccccc1`, the AC50 entry is “inactive”.

For `CCCC[C@@H]1C[C@H]1C(NC(=O)c1ccco1)c1ccc(-c2ccccc2)cc1` (some centres not stated), the AC50 is 15.8 µM (active).

For `NC(=O)c1ccc(-c2ncc(-c3ccccc3)o2)cc1`, the AC50 result is “inactive”.

Consider `CCCC(=O)Nc1cccc(Oc2nc(C)cc(C)c2C#N)c1`, for which the AC50 is 14.1 µM (active).

As to `Cc1ccc(-n2ccc(=O)c(-c3ccnc(SCc4cccc(Cl)c4)n3)n2)cc1`, the AC50 is 8.91 µM (active).

For the molecule `CCCCNC(=O)CN1C(=O)NC2(CCCc3ccccc32)C1=O` (configuration not stated), the AC50 entry is “inactive”.

For the molecule `Nc1ncnc2c1ncn2[C@H]1O[C@@H](C(=O)O)[C@@H](O)[C@H]1O`, the activity, negative = inhibition is 0.186% [at 11.4 µM] (inactive).

Consider `COCCn1c(=O)c(-c2cn(C)c3ccccc23)nc2cncnc21`, for which the AC50 was 3.16 µM (active).

Take `CCC1(C)CC(CCNS(=O)(=O)c2ccc(C)cc2)(c2ccc(C)cc2)CCO1` (configuration not stated): the AC50 was 3.55 µM (active).

As to `O=C(O)[C@@H](O)[C@@H](O)[C@@H](O)[C@@H](O)C(=O)O` (tested in a mixture with another compound), the AC50 entry is “inactive”.

Regarding `CC[N+](C)(C)c1cccc(O)c1`, the AC50 entry is “inactive”.

In the case of `Clc1cccc(CSc2nnc(-c3sccc3-n3cccc3)o2)c1`, the concentration at half-maximal activity (AC50) is 8.91 µM (active).

Take `O=C(c1cc(C(F)(F)F)cc(C(F)(F)F)c1)N1CCC2(CCCN(Cc3nccs3)C2)CC1`: the AC50 was 20 µM (active).

`Cc1cc2nnc(SCC(=O)OC(C)C)n2c2ccccc12`: the AC50 entry was “inactive”.

With `COc1cccc(-c2nnc3sc(-c4ccc(C)cc4)nn23)c1`, the AC50 was 7.94 µM (active).

Take `O=C(Cc1c[nH]c2ccccc12)OCC(=O)c1ccccc1`: the AC50 is 22.4 µM (active).

On to `COc1ccccc1CNc1nc(-c2ccc(N(C)C)cc2)nc2ccccc12`, for which the AC50 was 3.16 µM (active).

Take `CNCCCCCCCCSc1nc(C(C)C)ccc1C(=O)c1cccs1`: the AC50 was 2.51 µM (active).

As for `COCCNc1ccnc(-c2ccccc2C(F)(F)F)n1`, the AC50 result was “inactive”.

Take `O=C(c1ccccc1)c1ccc2n1CC[C@H]2C(=O)O`: the AC50 result is “inactive”.

For the molecule `CCC(CC)C(=O)Nc1cccc(C(=O)Nc2ccc(OC)cc2[N+](=O)[O-])c1`, the AC50 result was “inactive”.

Take `Cc1nc(Cl)c(C#N)cc1-c1ccccc1`: the AC50 result is “inactive”.

Take `CN(CC(=O)Nc1ccc(F)c(F)c1)S(=O)(=O)c1cccc2nsnc12`: the AC50 was 5.01 µM (active).

Take `Cc1cccc(CNc2ccnc(-c3cccnc3)n2)c1`: the AC50 is 0.501 µM (active).

Regarding `Cc1cc(NC(=O)c2ccco2)ccc1-n1cnnn1`, the AC50 is 8.91 µM (active).

`CC1(CCC#N)N=C(SCCC#N)N(c2ccccc2)C1=O` (configuration not stated): the AC50 entry was “inactive”.

Take `CO/N=C\[C@@H](C)[C@H](OCc1ccccc1)C(C)C`: the activity, negative = inhibition was 12.5% [at 11.4 µM] (inactive).

Consider `COc1cccc(Nc2ncc3nc(C)c(=O)n(CCc4ccccc4)c3n2)c1`, for which the AC50 was 7.94 µM (active).

In the case of `CCC(C)NS(=O)(=O)c1ccc(OCC(=O)NCC2CCCO2)cc1` (configuration not stated), the AC50 entry is “inactive”.

In the case of `CCOC(=O)c1c(-c2ccccc2)csc1NC(=O)c1cccc(N2C(=O)CCC2=O)c1`, the AC50 entry is “inactive”.

For the molecule `CC(C)Cc1nc(N2CCN(C(=O)c3ccccc3)CC2)c(C#N)c2c1CCC2`, the AC50 result was “inactive”.

For `Cc1cc(C=O)c(C)n1-c1ccc(N2CCCCC2)c([N+](=O)[O-])c1`, the AC50 entry is “inactive”.

`CC(C)(C)N1C(=O)[C@@H]2[C@H]3C(=CC[C@H]2C1=O)C(=O)[C@H]1O[C@H]1[C@H]3O`: the activity, negative = inhibition is -4.13% [at 11.4 µM] (inactive).

A word on the AC50: it is the midpoint of the concentration-response curve, whichever way the signal moves.
